Results as given in the supplement of paper PMC11001985.

compound: C#CCNC(=O)CCSSCCC(=O)NCCc1ccc(C=O)c(C=O)c1; test: lysine labeling ratio R10:1 (500 µM / 50 µM probe), SILAC-ABPP in living cells; higher = lower intrinsic lysine reactivity toward the probe, active = 2 or less; settings: HeLa; probe concentrations 500 vs 50 µM
Method in brief: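 R, given per lysine, is the filtered median high-probe/low-probe MS1 peptide ratio, with the median then taken across forward and reverse replicates. Cells were living SILAC light and heavy HeLa cells in PBS at room temperature, labelled with 50 µM or 500 µM of an alkyne-tagged, disulfide-linked lysine probe. The ceiling applied is 20.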

UniProt Q15149, sequence (Q15149 whole entry): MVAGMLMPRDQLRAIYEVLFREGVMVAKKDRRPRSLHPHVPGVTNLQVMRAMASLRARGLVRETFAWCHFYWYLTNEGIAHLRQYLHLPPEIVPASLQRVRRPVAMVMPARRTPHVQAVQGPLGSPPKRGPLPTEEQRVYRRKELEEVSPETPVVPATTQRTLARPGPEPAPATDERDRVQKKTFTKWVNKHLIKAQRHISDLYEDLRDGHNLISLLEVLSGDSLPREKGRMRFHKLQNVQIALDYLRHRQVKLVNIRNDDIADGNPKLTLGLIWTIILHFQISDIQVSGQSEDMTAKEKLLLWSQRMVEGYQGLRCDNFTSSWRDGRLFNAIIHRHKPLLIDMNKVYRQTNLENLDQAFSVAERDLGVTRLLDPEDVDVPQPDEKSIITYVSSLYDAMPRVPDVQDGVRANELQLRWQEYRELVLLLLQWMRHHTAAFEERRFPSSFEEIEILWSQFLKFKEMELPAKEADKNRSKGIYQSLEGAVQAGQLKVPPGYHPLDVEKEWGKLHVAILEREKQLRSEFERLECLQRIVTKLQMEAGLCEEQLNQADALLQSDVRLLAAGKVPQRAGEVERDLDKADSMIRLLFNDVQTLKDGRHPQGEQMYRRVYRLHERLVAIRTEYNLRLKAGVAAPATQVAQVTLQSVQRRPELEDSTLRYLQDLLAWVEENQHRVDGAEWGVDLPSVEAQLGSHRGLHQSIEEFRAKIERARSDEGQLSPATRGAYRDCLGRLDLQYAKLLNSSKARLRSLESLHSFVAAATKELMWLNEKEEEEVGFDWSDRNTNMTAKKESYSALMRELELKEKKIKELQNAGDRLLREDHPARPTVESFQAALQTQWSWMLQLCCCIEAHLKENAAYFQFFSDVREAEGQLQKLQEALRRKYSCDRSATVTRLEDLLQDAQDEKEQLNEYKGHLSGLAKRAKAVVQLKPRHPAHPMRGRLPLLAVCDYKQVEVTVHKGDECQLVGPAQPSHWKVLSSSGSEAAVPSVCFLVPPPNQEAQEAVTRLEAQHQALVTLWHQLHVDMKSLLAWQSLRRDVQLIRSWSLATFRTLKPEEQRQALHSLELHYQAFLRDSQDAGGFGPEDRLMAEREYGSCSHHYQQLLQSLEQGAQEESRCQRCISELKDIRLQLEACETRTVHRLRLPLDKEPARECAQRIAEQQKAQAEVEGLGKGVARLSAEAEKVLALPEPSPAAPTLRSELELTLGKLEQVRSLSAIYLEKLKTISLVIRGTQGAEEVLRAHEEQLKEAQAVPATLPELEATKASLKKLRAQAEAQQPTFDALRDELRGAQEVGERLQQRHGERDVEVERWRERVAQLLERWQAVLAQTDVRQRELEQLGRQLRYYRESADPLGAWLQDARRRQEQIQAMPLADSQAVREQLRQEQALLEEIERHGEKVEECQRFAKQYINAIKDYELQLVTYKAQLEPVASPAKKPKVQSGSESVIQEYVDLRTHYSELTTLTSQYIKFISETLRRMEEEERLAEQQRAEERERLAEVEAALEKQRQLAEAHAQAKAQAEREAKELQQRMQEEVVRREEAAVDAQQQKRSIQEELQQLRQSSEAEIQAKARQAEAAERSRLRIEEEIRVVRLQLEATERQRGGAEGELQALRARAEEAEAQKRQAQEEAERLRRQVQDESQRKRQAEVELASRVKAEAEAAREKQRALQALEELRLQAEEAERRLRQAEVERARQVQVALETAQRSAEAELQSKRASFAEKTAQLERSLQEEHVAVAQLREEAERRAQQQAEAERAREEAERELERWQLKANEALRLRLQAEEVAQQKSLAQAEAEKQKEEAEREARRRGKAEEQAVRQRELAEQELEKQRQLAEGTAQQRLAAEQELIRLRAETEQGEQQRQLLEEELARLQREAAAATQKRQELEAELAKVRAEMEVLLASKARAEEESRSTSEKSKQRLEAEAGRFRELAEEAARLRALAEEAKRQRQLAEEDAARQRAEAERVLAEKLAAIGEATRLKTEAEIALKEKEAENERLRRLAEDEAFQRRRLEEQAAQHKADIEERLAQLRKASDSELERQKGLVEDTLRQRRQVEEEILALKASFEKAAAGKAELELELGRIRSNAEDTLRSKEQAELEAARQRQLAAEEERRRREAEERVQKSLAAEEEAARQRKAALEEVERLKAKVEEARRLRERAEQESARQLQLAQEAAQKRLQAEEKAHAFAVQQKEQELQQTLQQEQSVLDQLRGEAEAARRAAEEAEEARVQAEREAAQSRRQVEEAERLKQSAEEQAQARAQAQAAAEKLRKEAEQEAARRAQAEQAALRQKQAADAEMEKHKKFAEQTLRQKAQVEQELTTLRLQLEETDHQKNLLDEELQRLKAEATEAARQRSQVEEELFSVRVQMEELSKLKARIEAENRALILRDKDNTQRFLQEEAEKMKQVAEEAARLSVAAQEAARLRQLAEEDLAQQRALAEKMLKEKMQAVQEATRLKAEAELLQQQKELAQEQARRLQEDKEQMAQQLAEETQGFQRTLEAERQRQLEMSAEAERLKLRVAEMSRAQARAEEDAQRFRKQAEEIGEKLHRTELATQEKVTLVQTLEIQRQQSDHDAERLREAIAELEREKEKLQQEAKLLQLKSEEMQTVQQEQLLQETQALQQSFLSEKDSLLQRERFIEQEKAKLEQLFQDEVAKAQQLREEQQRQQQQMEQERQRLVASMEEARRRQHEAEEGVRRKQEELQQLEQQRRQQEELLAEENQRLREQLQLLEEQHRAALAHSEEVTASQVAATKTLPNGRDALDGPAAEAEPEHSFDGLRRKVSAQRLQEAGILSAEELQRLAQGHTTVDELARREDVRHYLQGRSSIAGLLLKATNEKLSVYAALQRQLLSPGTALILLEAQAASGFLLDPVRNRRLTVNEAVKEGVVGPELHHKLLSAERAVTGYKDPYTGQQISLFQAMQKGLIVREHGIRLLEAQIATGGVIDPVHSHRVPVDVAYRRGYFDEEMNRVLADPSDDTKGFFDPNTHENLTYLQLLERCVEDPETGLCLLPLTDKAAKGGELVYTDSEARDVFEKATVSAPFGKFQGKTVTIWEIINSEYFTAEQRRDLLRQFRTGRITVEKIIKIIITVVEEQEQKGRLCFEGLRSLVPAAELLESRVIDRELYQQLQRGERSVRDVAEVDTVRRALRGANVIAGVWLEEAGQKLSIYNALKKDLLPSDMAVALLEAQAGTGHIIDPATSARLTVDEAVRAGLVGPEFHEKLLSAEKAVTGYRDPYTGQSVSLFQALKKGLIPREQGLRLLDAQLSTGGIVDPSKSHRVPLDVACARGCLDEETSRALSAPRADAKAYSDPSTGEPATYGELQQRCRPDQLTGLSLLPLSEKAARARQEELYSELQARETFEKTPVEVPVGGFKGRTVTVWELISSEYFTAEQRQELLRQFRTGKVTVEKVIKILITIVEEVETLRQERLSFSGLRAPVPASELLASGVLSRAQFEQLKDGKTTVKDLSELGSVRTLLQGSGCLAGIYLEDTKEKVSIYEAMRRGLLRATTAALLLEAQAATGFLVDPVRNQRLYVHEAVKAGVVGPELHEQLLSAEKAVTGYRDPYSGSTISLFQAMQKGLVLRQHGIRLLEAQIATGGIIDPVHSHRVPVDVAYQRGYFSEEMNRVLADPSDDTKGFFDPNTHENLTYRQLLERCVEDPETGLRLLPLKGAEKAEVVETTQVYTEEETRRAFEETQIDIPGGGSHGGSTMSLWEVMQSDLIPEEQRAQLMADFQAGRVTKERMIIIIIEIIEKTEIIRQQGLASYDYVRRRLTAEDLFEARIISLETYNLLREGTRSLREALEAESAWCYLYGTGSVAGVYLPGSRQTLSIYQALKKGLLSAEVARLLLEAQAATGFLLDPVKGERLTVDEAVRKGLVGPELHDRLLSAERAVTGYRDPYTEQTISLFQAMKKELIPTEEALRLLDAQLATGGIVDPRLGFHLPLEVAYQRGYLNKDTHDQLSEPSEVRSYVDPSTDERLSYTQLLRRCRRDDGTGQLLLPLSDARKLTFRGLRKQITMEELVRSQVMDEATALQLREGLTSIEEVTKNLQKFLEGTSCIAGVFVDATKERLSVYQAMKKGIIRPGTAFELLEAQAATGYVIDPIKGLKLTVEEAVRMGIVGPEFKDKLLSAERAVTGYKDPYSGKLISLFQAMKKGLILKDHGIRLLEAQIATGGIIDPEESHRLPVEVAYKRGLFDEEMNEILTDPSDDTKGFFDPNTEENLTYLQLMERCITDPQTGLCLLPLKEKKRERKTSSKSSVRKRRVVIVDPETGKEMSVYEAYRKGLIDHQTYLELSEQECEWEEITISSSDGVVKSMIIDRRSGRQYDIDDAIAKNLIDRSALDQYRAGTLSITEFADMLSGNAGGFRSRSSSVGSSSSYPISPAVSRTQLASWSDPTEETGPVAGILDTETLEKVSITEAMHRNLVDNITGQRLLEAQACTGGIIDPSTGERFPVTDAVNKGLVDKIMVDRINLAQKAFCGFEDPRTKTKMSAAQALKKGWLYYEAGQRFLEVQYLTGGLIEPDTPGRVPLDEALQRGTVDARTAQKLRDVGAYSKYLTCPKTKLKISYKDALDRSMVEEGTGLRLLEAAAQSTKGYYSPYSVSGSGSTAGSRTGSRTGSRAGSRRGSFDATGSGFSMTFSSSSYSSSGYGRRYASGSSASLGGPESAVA
UniProt P01008, sequence (P01008 whole entry): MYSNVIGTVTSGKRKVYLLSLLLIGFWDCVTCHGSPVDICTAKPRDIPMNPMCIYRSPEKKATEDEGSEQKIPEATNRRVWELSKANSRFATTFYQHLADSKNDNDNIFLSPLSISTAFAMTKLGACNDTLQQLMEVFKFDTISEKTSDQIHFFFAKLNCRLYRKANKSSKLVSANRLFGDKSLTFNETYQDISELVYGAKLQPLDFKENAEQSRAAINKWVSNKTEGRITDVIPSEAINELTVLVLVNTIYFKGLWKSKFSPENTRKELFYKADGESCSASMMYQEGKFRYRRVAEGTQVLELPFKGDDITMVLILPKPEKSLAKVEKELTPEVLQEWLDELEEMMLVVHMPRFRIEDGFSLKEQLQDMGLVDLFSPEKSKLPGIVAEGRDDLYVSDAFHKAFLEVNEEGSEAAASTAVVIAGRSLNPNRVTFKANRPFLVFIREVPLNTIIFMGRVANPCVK

Target | lysine labeling ratio R10:1
NUMA1 (lysine site: K1475) (UniProt Q14980) | 5.25 (inactive)
UniProt P48047 (lysine site: K98) | 1.89 (active)
UniProt Q6ZMR3 (lysine site: K155) | 2.54 (inactive)
APOC3 (lysine site: K44) (UniProt P02656) | 3.68 (inactive)
MCAM (lysine site: K398) (UniProt P43121) | 5.61 (inactive)
SERPINC1 (lysine site: K260) (UniProt P01008) | 5.6 (inactive)
PPL (lysine site: K492) (UniProt O60437) | 1.71 (active)
MSN (lysine site: K538) (UniProt P26038) | 4.98 (inactive)
FAT1 (lysine site: K3783) (UniProt Q14517) | 1.6 (active)
UniProt P14618 (lysine site: K247) | 3 (inactive)
FOLR1 (lysine site: K62) (UniProt P15328) | 5.42 (inactive)
ENG (lysine site: K402) (UniProt P17813) | 2.25 (inactive)
RBMX (lysine site: K86) (UniProt P38159) | 2.06 (inactive)
TFRC (lysine site: K128) (UniProt P02786) | 6.74 (inactive)
UniProt P06576 (lysine site: K133) | 3.53 (inactive)
ATP2A2 (lysine site: K169) (UniProt P16615) | 7.34 (inactive)
IQGAP1 (lysine site: K856) (UniProt P46940) | 1.47 (active)
ACSL3 (lysine site: K679) (UniProt O95573) | 2.71 (inactive)
SPTBN1 (lysine site: K1421) (UniProt Q01082) | 3.37 (inactive)
ITGB1 (lysine site: K134) (UniProt P05556) | 1.83 (active)

Target | lysine labeling ratio R10:1
UniProt P62195 (lysine site: K55) | 2.19 (inactive)
UniProt P62987 (lysine site: K93) | 5.44 (inactive)
UniProt P05787 (lysine site: K465) | 5.11 (inactive)
ENAH (lysine site: K574) (UniProt Q8N8S7) | 5.16 (inactive)
MYH9 (lysine site: K656) (UniProt P35579) | 2.88 (inactive)
ARHGDIA (lysine site: K43) (UniProt P52565) | 1.51 (active)
FRAS1 (lysine site: K2396) (UniProt Q86XX4) | 1.59 (active)
CDH13 (lysine site: K185) (UniProt P55290) | 4.74 (inactive)
NEGR1 (lysine site: K98) (UniProt Q7Z3B1) | 5.29 (inactive)
FLNA (lysine site: K1164) (UniProt P21333) | 1.16 (active)
UniProt Q15149 (lysine site: K2277) | 0.748 (active)
HNRNPL (lysine site: K538) (UniProt P14866) | 1.29 (active)
HNRNPU (lysine site: K551) (UniProt Q00839) | 1.98 (active)
UniProt P62913 (lysine site: K178) | 3.2 (inactive)
UniProt Q15149 (lysine site: K2903) | 2.51 (inactive)
CACYBP (lysine site: K19) (UniProt Q9HB71) | 7.06 (inactive)
TLN1 (lysine site: K1190) (UniProt Q9Y490) | 14.3 (inactive)
UniProt P16144 (lysine site: K510) | 2.83 (inactive)
RARS (lysine site: K471) (UniProt P54136) | 2.85 (inactive)
CDCP1 (lysine site: K454) (UniProt Q9H5V8) | 1.89 (active)
